PubChem BioAssay AID1159580 (chemical genetic matrix, 2015)
Out of some 5,500 compounds screened, about 2,000 (36%) were called active. Not shown: some 18% with an inconclusive outcome. Rule as the data show it: active = normalized growth mostly below about 0.91 (no sharp cut-off); inconclusive = no clear call, values can overlap the other calls; inactive = mostly above about 0.92. This is one part of the list.

Assay: chemical genetic growth profiling, strain panel (AID 1159580);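 also: tested at 20 µM; growth read once vehicle control cultures reached saturation at 30 °C; 1 = growth at the plate median or of vehicle wells; lower values mean less growth of the strain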
Settings: growth OD
[1] = S. cerevisiae deletion strains, locus YBR021W, strain FUR4, active compounds read low
[2] = S. cerevisiae deletion strains, locus YBR229C, strain ROT2, active compounds read low
[3] = S. cerevisiae deletion strains, locus YCL029C, strain bik1, active compounds read low
[4] = S. cerevisiae deletion strains, locus YDL035C, strain GPR1, active compounds read low
[5] = S. cerevisiae deletion strains, locus YDL074C, strain BRE1, active compounds read low
[6] = S. cerevisiae deletion strains, locus YDL101C, strain DUN1, active compounds read low
[7] = S. cerevisiae deletion strains, locus YDL185W, strain tfp1, active compounds read low
[8] = S. cerevisiae deletion strains, locus YDL192W, strain arf1, active compounds read low
[9] = S. cerevisiae deletion strains, locus YDR101C, strain arx1, active compounds read low
[10] = S. cerevisiae deletion strains, locus YDR162C, strain NBP2, active compounds read low
[11] = S. cerevisiae deletion strains, locus YDR318W, strain mcm21, active compounds read low
[12] = S. cerevisiae deletion strains, locus YDR388W, active compounds read low
[13] = S. cerevisiae deletion strains, locus YDR502C, strain sam2, active compounds read low
[14] = S. cerevisiae deletion strains, locus YER110C, active compounds read low
[15] = S. cerevisiae deletion strains, locus YER155C, strain BEM2, active compounds read low
[16] = S. cerevisiae deletion strains, locus YER167W, strain BCK2, active compounds read low
[17] = S. cerevisiae deletion strains, locus YGL078C, strain dbp3, active compounds read low
[18] = S. cerevisiae deletion strains, locus YGL086W, strain mad1, active compounds read low
[19] = S. cerevisiae deletion strains, locus YGL248W, strain PDE1, active compounds read low
[20] = S. cerevisiae deletion strains, locus YGR078C, strain PAC10, active compounds read low
[21] = S. cerevisiae deletion strains, locus YGR135W, strain pre9, active compounds read low
[22] = S. cerevisiae deletion strains, locus YGR252W, strain gcn5, active compounds read low
[23] = S. cerevisiae deletion strains, locus YHR030C, strain SLT2, active compounds read low
[24] = S. cerevisiae deletion strains, locus YHR079C, strain IRE1 (second series), active compounds read low
[25] = S. cerevisiae deletion strains, locus YHR094C, strain hxt1, active compounds read low
[26] = S. cerevisiae deletion strains, locus YHR129C, strain ARP1, active compounds read low
[27] = S. cerevisiae deletion strains, locus YHR200W, strain rpn10, active compounds read low
[28] = S. cerevisiae deletion strains, locus YIL066C, strain RNR3, active compounds read low
[29] = S. cerevisiae deletion strains, locus YIL073C, strain SPO22, active compounds read low
[30] = S. cerevisiae deletion strains, locus YIL125W, strain kgd1, active compounds read low
[31] = S. cerevisiae deletion strains, locus YIR030C, strain dcg1, active compounds read low
[32] = S. cerevisiae deletion strains, locus YJL095W, strain BCK1, active compounds read low
[33] = S. cerevisiae deletion strains, locus YJL134W, strain LCB3, active compounds read low
[34] = S. cerevisiae deletion strains, locus YJL168C, strain set2, active compounds read low
[35] = S. cerevisiae deletion strains, locus YJL187C, strain SWE1 (second series), active compounds read low
[36] = S. cerevisiae deletion strains, locus YJR043C, strain POL32, active compounds read low
[37] = S. cerevisiae deletion strains, locus YKL009W, strain mrt4, active compounds read low
[38] = S. cerevisiae deletion strains, locus YKL068W, active compounds read low
[39] = S. cerevisiae deletion strains, locus YKL085W, strain MDH1 (second series), active compounds read low
[40] = S. cerevisiae deletion strains, locus YKL085W, strain MDH1, active compounds read low
[41] = S. cerevisiae deletion strains, locus YKR001C, strain vps1, active compounds read low
[42] = S. cerevisiae deletion strains, locus YLR039C, strain RIC1, active compounds read low
[43] = S. cerevisiae deletion strains, locus YLR058C, strain SHM2, active compounds read low
[44] = S. cerevisiae deletion strains, locus YLR102C, strain apc9, active compounds read low
[45] = S. cerevisiae deletion strains, locus YLR268W, strain sec22, active compounds read low
[46] = S. cerevisiae deletion strains, locus YLR371W, strain rom2, active compounds read low
[47] = S. cerevisiae deletion strains, locus YLR418C, strain cdc73, active compounds read low
[48] = S. cerevisiae deletion strains, locus YML016C, strain PPZ1, active compounds read low
[49] = S. cerevisiae deletion strains, locus YML032C, strain rad52, active compounds read low
[50] = S. cerevisiae deletion strains, locus YML124C, strain tub3, active compounds read low
[51] = S. cerevisiae deletion strains, locus YMR078C, strain ctf18, active compounds read low
[52] = S. cerevisiae deletion strains, locus YMR223W, strain ubp8, active compounds read low
[53] = S. cerevisiae deletion strains, locus YMR307W, strain GAS1, active compounds read low
[54] = S. cerevisiae deletion strains, locus YNL067W, strain RPL9B, active compounds read low
[55] = S. cerevisiae deletion strains, locus YNL233W, strain BNI4, active compounds read low
[56] = S. cerevisiae deletion strains, locus YNL250W, strain rad50, active compounds read low
[57] = S. cerevisiae deletion strains, locus YNL271C, strain bni1, active compounds read low
[58] = S. cerevisiae deletion strains, locus YNL298W, strain CLA4, active compounds read low
[59] = S. cerevisiae deletion strains, locus YNL307C, strain MCK1, active compounds read low
[60] = S. cerevisiae deletion strains, locus YNR052C, strain pop2, active compounds read low
[61] = S. cerevisiae deletion strains, locus YOL012C, strain htz1
[62] = S. cerevisiae deletion strains, locus YOL147C, strain pex11, active compounds read low
[63] = S. cerevisiae deletion strains, locus YOR061W, strain CKA2, active compounds read low
[64] = S. cerevisiae deletion strains, locus YOR069W, strain VPS5, active compounds read low
[65] = S. cerevisiae deletion strains, locus YOR136W, strain idh2, active compounds read low
[66] = S. cerevisiae deletion strains, locus YOR144C, strain elg1, active compounds read low
[67] = S. cerevisiae deletion strains, locus YOR184W, strain ser1, active compounds read low
[68] = S. cerevisiae deletion strains, locus YOR316C, strain cot1, active compounds read low
[69] = S. cerevisiae deletion strains, locus YPL241C, strain CIN2, active compounds read low
[70] = S. cerevisiae deletion strains, locus YPR119W, strain clb2, active compounds read low
[71] = S. cerevisiae deletion strains, locus YPR141C, strain kar3, active compounds read low
[72] = S. cerevisiae deletion strains, locus YPR163C, strain tif3, active compounds read low
[73] = S. cerevisiae deletion strains, locus YPR167C, strain met16, active compounds read low
[74] = S. cerevisiae deletion strains, strain wtn01, active compounds read low

Measured: normalized growth

COc1ccc(CC2c3cc(OC)c(OC)cc3CCN2C)cc1OC (stereo not given)
inactive: S. cerevisiae deletion strains, locus YAL013W, strain DEP1, active compounds read low 0.984 | [1] 1.05 | [2] 0.969 | [3] 0.988 | [4] 0.997 | [5] 0.964 | [6] 0.961 | S. cerevisiae deletion strains, locus YDL134C, strain PPH21, active compounds read low 0.981 | [7] 0.951 | [8] 0.994 | [9] 1.01 | S. cerevisiae deletion strains, locus YDR150W, strain NUM1, active compounds read low 0.974 | [10] 0.941 | [11] 1.02 | [12] 0.992 | [13] 0.974 | S. cerevisiae deletion strains, locus YEL061C, strain CIN8, active compounds read low 0.988 | [14] 0.987 | [15] 1 | [16] 0.997 | [17] 0.976 | [18] 1.01 | [19] 0.978 | [20] 0.967 | [21] 0.957 | S. cerevisiae deletion strains, locus YGR229C, strain SMI1, active compounds read low 0.997 | [22] 1.08 | [23] 1 | [24] 0.99 | [25] 0.988 | [26] 0.987 | [27] 0.982 | [28] 0.971 | [29] 1.02 | [30] 0.983 | [31] 0.979 | [32] 0.985 | [33] 0.993 | [34] 0.98 | [35] 0.959 | [36] 1.03 | S. cerevisiae deletion strains, locus YJR075W, strain HOC1, active compounds read low 0.926 | [37] 0.995 | [38] 0.99 | [39] 0.97 | [40] 0.97 | S. cerevisiae deletion strains, locus YKL190W, strain CNB1, active compounds read low 0.978 | [41] 1 | [42] 0.959 | [43] 0.973 | [44] 0.978 | S. cerevisiae deletion strains, locus YLR262C, strain YPT6, active compounds read low 0.951 | [45] 0.953 | S. cerevisiae deletion strains, locus YLR330W, strain CHS5, active compounds read low 0.998 | S. cerevisiae deletion strains, locus YLR342W, strain FKS1 (second series), active compounds read low 1.05 | [46] 0.993 | [47] 0.955 | [48] 0.988 | [49] 1 | [50] 0.993 | [51] 0.989 | [52] 0.948 | S. cerevisiae deletion strains, locus YMR263W, strain SAP30, active compounds read low 0.96 | [53] 1.1 | [54] 0.959 | S. cerevisiae deletion strains, locus YNL128W, strain TEP1, active compounds read low 0.945 | S. cerevisiae deletion strains, locus YNL153C, strain GIM3, active compounds read low 0.947 | [55] 0.979 | [56] 0.97 | [57] 0.987 | [58] 0.978 | [59] 0.998 | S. cerevisiae deletion strains, locus YNL322C, strain KRE1, active compounds read low 0.982 | [60] 0.991 | S. cerevisiae deletion strains, locus YOL006C, strain TOP1, active compounds read low 0.936 | [61] 0.876 | [62] 0.991 | [63] 0.964 | [64] 0.994 | [65] 0.994 | [66] 0.993 | [67] 1.03 | [68] 0.975 | S. cerevisiae deletion strains, locus YPL055C, strain LGE1, active compounds read low 0.935 | [69] 0.99 | [70] 0.995 | [71] 0.968 | [72] 0.984 | [73] 0.979 | [74] 0.934 | S. cerevisiae strains, strain wild type, active compounds read low 0.987

COc1cc(OC)c2c(c1)OC(c1ccc(OC)c(OC)c1)C(O)C2 (stereo not given)
inactive: [1] 1.04 | [2] 1.01 | [3] 1.03 | [4] 1.08 | [5] 1.11 | [6] 1.02 | [7] 1.03 | [8] 1.02 | [9] 0.991 | [10] 1.04 | [11] 1.03 | [12] 1 | [13] 1.03 | [14] 1.01 | [15] 0.999 | [16] 1 | [17] 1.03 | [18] 1.02 | [19] 1.06 | [20] 1.04 | [21] 1.05 | [22] 1.05 | [23] 1.02 | [24] 1.02 | [25] 1.01 | [26] 1.02 | [27] 1.04 | [28] 1.02 | [29] 1.16 | [30] 1.02 | [31] 1.02 | [32] 1.07 | [33] 1.01 | [34] 1.01 | [35] 1.05 | [36] 1.06 | [37] 1.04 | [38] 0.998 | [39] 1.01 | [40] 1.01 | [41] 1.03 | [42] 1.17 | [43] 1.03 | [44] 1.01 | [45] 1.01 | [46] 1.05 | [47] 1.04 | [48] 1.01 | [49] 1.02 | [50] 1 | [51] 1.02 | [52] 1.02 | [53] 1.22 | [54] 1.01 | [55] 1.05 | [56] 1.05 | [57] 1.01 | [58] 1.03 | [59] 1.01 | [60] 1.05 | [61] 1.04 | [62] 1.03 | [63] 1.01 | [64] 1.02 | [65] 1.02 | [66] 1.01 | [67] 1.02 | [68] 1.03 | [69] 1.02 | [70] 1.01 | [71] 1.02 | [72] 1.02 | [73] 1.04 | [74] 1.03
